# Measured potencies and affinities stand elsewhere. Active and inactive are the calls of the source. How the calls were made is not given here.
# Test: toxicity toward cultured mammalian cells – cell-based, plate reader, cherry-pick samples, cytotoxicity control, dose response (AID 504397)
# Settings: plate reader viability; series mostly up to 35 µM
compound,measurement,value
CCOC(=O)[C@@H]1[C@H]2COc3ccc(Br)cc3[C@@H]2N2C(=O)N(c3cccc(C)c3)C(=O)[C@]12C,outcome,inactive

# — PubChem BioAssay AID504397 (Broad Institute, 2011)
